# The panel holds about 83,000 compounds, 20% with a hit somewhere; the sample as a whole holds those more often.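 How to read the values: 0–100, growth inhibition (40 = 60% inhibited); 0, no net growth; -100 to 0, cell death (-40 = 40% of starting cells died; -100 = all dead).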 Values without a mark were called inactive.
# System: PC-3 prostate
# Assay: NCI-60 one-dose screen, 48 h (100 = growth as untreated, 0 = no growth, -100 = all killed)
# Conditions: 10 µM unless noted
# Procedure: Growth inhibition of the PC-3 human tumor cell line is measured as a screen for anti-cancer activity. Cells are grown in 96 well plates and exposed to the test compound for 48 hours. Compounds are tested at a single concentration, which is 10^-5 M for most compounds. The reported endpoint is percent growth (GI% or GIPRCNT), where numbers from 0 - 100% represent growth inhibition, and numbers from -100% - 0 represent cell death. For example, a value of 40 represents 60% growth inhibition. A value of 0 means no net growth occurred over the course of the experiment. A value of -40 indicates 40% of cells at the beginning of the experiment died by the end of the experiment. A value of -100 means all cells are dead at the end of the experiment.
# NCI-60 Human Tumor Cell Lines Screen was performed using the standard one-dose NCI protocol, which is described in more detail at https://dtp.cancer.gov/discovery_development/nci-60/default.htm.
# Compounds with GIPRCNT values below 10 were considered active. Activity score was based on GIPRCNT using the following formula: […]
# Score is 0 for GIPRCNT values of 100 or above, 50 for GIPRCNT values of 0, and 100 for GIPRCNT values of -100.
row,SMILES,growth
1,O=C(c1cccc(C(=O)c2ccc3c4c(cccc24)C(=O)N(c2ccccc2)C3=O)c1)c1ccc2c3c(cccc13)C(=O)N(c1ccccc1)C2=O,82.3%
2,CC(=O)c1cccc(N(C)S(=O)(=O)c2ccc(C)cc2)c1,85.2%
3,CC(C)=CCC[C@@H](C)[C@H]1CC[C@@]2(C)C3=C(CC[C@]12C)[C@@]1(C)CC[C@H](O)C(C)(C)[C@@H]1CC3,101%
4,CCC(C)c1c(N)n(S(=O)(=O)c2ccc(C)cc2)oc1=O (stereo not given),94.3%
5,C=C(C)COc1ccc(C(C)(C)C)cc1,96.9%
6,CCOC(=O)C(C#N)=C1CCN(C)CC1,87.7%
7,CC(C)(N)CO[C@H]1C[C@H]2CC[C@@]1(C)C2(C)C,88.8%
8,O=C(NCc1ccco1)Nc1cccc2c(NC(=O)NCc3ccco3)cccc12,42.9% [100 µM]
9,CCCC1OC(c2ccco2)OCC1CC (stereo not given),92.5%
10,CCN(CC)CCOC(=O)Nc1c(C(C)C)cccc1C(C)C,95.5%
11,S=C=Nc1ccc2ccccc2c1,102%
12,CCOC(C=O)OCC,95.1%
13,O=S(=O)(OCCOS(=O)(=O)c1ccccc1)c1ccccc1,94.4%
14,Cc1cc(Nc2ccc3c(c2)OCO3)c2cc3c(cc2n1)OCO3,10.6%
15,O=C1C=C[C@H](O)[C@@]2(CO)O[C@@H]12,82.3%
16,Cc1ccc(C)c(CCO)c1,95.5%
17,CC(C)(C)NCCC(O)c1cc(C(F)(F)F)nc2c(C(F)(F)F)cccc12 (stereo not given),55.3%
18,CC(=O)NC(O)C(Cl)Cl (stereo not given),96.4%
19,O=C(O)Cc1ccccn1,102%
20,Cc1cc(CC(=O)NCCO)n(CCO)c(=O)c1,104%

row,SMILES,growth
1,CCN(C(C)=O)c1ccc([N+](=O)[O-])cc1,97.5%
2,CCOC(=O)c1c[nH][nH]c1=O,108%
3,Nc1ccc2ccccc2c1-c1c(N)ccc2ccccc12,31.2%
4,CCCCOC(=O)c1ccc(NC(=O)CCl)cc1,51.7%
5,O=C(Nc1c(Cl)cc(Cl)cc1Cl)ON=C1CCCCC1,114%
6,O=Cc1ccc(Cl)c(Cl)c1,94.6%
7,CC(=O)Nc1ccc(O)c(C)c1,87%
8,O=S(=O)(O)C(C(I)I)S(=O)(=O)O,95.7%
9,NNC(=O)CCCCl,104%
10,CCCCCCCCCCCCCCCCCCSC(=N)N,65%
11,CCCNS(=O)(=O)c1ccc(Cl)cc1,92.9%
12,Nc1nc2nnc(-c3ccccc3)c(-c3ccccc3)n2n1,86.5%
13,CCCCCCCCCCCCCCCCCC(=O)NCCNC(=O)CCCCCCCCCCCCCCCCC,65%
14,CCCCCCCCCc1ccc(OC(C)=O)cc1,94.1%
15,CN1CCN(C(=S)S)CC1,98.4%
16,CCN1CCCC(N2c3ccccc3Sc3ccccc32)C1 (stereo not given),97.4%
17,CCN(CC)CCCC(C)NC(=S)N/N=C(\C)c1ccccn1 (stereo not given),41.1%
18,C=CC(C)C(C)(C)O (stereo not given),100%
19,Cc1ccc(C(C)C)c(OCC(=O)O)c1,98.7%
20,Oc1ccc(CCC2CCNc3ccccc32)cc1 (stereo not given),60.7%
